From PubChem BioAssay AID1347074 (Center for Chemical Genomics, University of Michigan, 2019)
About 2,800 (6%) of roughly 47,000 compounds were called active. The entries come from a sample that favours actives as a whole. A number with no mark means an inactive call. No stated cut-off is given here; in the data, active means z-score above about 3 (passing the limit was not always enough); inactive means the rest.

The compounds below were run against Endoribonuclease Dicer (Homo sapiens) (UniProt Q9UPY3) (assay: inhibitors of Dicer pre-microRNA processing, primary screen, biochemical, cat-ELCCA, chemiluminescence (AID 1347074;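 further: plate controls were vehicle for no effect and no enzyme for full effect; higher signal means more uncleaved substrate so more Dicer inhibition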)). Conditions: cat-ELCCA pre-miR-21 Dicer processing, at 25 µM, stronger effect = higher value.
Chain of Endoribonuclease Dicer (Homo sapiens) (Q9UPY3 whole entry, looked up): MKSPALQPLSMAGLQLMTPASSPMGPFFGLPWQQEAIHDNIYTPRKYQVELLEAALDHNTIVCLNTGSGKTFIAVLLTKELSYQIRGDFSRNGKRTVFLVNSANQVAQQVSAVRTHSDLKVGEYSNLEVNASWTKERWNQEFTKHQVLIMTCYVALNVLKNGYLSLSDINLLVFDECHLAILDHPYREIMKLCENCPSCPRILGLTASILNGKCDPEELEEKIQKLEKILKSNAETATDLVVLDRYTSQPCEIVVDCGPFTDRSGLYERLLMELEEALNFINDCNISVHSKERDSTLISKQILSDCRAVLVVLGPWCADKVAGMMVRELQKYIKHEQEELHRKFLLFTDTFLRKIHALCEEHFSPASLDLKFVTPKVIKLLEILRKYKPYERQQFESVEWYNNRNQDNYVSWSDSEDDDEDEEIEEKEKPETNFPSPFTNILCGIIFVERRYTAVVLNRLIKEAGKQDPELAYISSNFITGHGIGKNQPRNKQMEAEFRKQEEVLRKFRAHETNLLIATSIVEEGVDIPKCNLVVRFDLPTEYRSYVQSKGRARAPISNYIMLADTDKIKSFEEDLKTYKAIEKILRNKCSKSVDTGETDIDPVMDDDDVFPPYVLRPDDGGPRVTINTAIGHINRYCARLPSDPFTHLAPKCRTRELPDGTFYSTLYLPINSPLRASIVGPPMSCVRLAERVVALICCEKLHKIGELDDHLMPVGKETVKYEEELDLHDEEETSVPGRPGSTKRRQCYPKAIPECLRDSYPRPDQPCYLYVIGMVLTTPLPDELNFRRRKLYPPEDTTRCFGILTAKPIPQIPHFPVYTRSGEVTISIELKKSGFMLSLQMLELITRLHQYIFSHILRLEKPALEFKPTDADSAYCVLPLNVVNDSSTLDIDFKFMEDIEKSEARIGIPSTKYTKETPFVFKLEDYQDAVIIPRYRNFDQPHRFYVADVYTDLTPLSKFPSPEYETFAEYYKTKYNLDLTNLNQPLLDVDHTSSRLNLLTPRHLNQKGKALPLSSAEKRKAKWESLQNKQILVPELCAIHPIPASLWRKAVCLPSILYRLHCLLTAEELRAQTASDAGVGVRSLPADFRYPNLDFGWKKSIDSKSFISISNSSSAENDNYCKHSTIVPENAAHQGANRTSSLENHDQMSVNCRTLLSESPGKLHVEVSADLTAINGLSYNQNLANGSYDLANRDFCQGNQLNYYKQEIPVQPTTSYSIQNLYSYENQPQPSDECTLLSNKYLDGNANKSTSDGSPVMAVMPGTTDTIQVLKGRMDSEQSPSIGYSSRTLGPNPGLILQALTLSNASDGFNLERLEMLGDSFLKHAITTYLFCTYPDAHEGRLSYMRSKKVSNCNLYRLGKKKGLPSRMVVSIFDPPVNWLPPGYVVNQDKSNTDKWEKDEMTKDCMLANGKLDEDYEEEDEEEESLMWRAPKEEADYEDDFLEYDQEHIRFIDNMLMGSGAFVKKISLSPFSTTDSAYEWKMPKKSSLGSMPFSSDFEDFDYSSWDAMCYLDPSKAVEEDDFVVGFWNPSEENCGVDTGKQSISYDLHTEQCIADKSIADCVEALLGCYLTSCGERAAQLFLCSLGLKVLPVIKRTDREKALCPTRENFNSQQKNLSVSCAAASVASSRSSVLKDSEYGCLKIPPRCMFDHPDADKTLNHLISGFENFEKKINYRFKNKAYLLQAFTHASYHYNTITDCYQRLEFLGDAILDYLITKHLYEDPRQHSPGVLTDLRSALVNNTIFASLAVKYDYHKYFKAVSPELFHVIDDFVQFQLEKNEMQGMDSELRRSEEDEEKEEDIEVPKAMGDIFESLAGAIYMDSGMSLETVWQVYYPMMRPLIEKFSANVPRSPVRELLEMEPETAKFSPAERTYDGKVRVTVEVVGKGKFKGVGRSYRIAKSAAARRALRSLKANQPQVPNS

In order of falling z-score:
1. CCOC(=O)c1c(NC(=O)C2CCCN2S(=O)(=O)c2ccccc2)sc(C)c1C (stereo not drawn)  42.8
2. COc1ccccc1C(=O)CC1(O)C(=O)Nc2ccc(Cl)cc21 (stereo not drawn)  6.27
3. OC(CN1CCN(C(c2ccccc2)c2ccccc2)CC1)Oc1cccc(C(F)(F)F)c1 (stereo not drawn)  2.86
4. CC(C)(C)n1cnnc1Sc1ccc([N+](=O)[O-])cn1  2.43
5. Cc1cccc(C2C3=C(CCCC3=O)N=C3c4ccccc4C(=O)C32)c1 (stereo not drawn)  2.43
6. CC1CCN(C(=S)NC2CC3CCC2C3)CC1 (stereo not drawn)  2.37
7. O=C1c2cccc3cc(Br)cc(c23)C(=O)N1CCO  2.14
8. Cc1cc(C)c2c(c1)-c1cc(C)nn1C(c1ccc(O)cc1)N2 (stereo not drawn)  2.1
9. CCSCCOC(=O)C1=C(C)NC2=C(C(=O)CC(c3cccs3)C2)C1c1ccsc1 (stereo not drawn)  1.85
10. CNNC(=S)Nc1ccc(F)c(C)c1  1.79
11. C=CCn1c(SCc2nnc(SCC(=O)c3ccc(Cl)cc3)o2)nnc1-c1ccccc1  1.72
12. C=CCOc1ccc(C(=O)N(Cc2ccc(OC)cc2)C2CCS(=O)(=O)C2)cc1 (stereo not drawn)  1.67
13. COc1ccc(-c2cc(C(F)(F)F)nc(SCC(=O)NC3CCCC3)n2)cc1OC  1.64
14. CC(C)(C)c1ccc(-c2cc(NC(=O)c3ccc(Cl)cc3)n[nH]2)cc1  1.49
15. CC(=Nc1ccccc1)c1nc(-c2ccccc2)oc1O  1.37
16. Cn1c2c(c(=O)n(C)c1=O)C(C(=O)Nc1ccc(Cl)cc1)CC(=O)N2 (stereo not drawn)  1.36
17. Cc1cc(C(C)(C)C)ccc1NC(=O)COCC(=O)O  1.34
18. CC1=C(C(=O)OCC2CCCO2)C(c2cccs2)C2=C(CC(c3cccs3)CC2=O)N1 (stereo not drawn)  1.27
19. CSc1sc(C(=O)NN)cc1C#N  1.26
20. CCOC(=O)N1CCc2c(sc3c2C(=O)NC(c2ccccc2F)N3)C1 (stereo not drawn)  1.08
21. CCOC(=O)c1c(NC(=O)c2cc3ccccc3o2)sc(C)c1C  0.8
22. COC(=O)c1sccc1NNS(=O)(=O)c1ccc(C)cc1  0.67
23. CCCCOC(C)n1cc(Br)c(=O)[nH]c1=O (stereo not drawn)  0.67
24. C=CCn1c(Oc2ccccc2Cl)nc2c1c(=O)n(C)c(=O)n2C  0.6
25. COc1ccc2cc(S(=O)(=O)N3CCN(C(c4ccccc4)c4ccccc4)CC3)ccc2c1  0.57
26. CCN(CC)c1ccc(C2Nc3ccccc3-c3cc(C)nn32)c(O)c1 (stereo not drawn)  0.47
27. Cc1cc(C)c(C(=O)NC(=O)Nc2c(Cl)cc(Cl)cc2Cl)c(C)c1  0.37
28. O=S(=O)(c1cccc(-c2cn3cccnc3n2)c1)N1CCCC1  0.36
29. N#Cc1ccsc1N1C(=O)c2ccccc2C1=O  0.31
30. CCOc1ccc(-c2nc(-c3ccc(C)nc3OC)no2)cc1  0.23
31. NC(=O)c1c(NC(=O)CSc2nc3ccccc3o2)sc2c1CCC2  0.14
32. CCOCCOC(=O)C1=C(C)NC2=C(C(=O)CC(c3cccs3)C2)C1c1ccc(OC(C)=O)cc1 (stereo not drawn)  0.06
33. O=[N+]([O-])c1ccc(Sc2ccc(Cl)cc2)nc1  -0.03
34. CCOC(=O)CSC(=NC)NNC(=O)c1c(C)nc2cc(C)ccn12  -0.21
35. COc1c(Br)cc([N+](=O)[O-])c(OC)c1C(N)=O  -0.32
36. C=CCOc1ccc2c(=O)cc(C(=O)OCC)oc2c1  -0.35
37. COc1ccc(-c2cc(C(F)(F)F)nc(SCC(=O)NC3CC3)n2)cc1OC  -0.37
38. S=C(N/N=C/c1ccc(Cl)cc1)Nc1cc(Cl)ccc1Cl  -0.45
39. CC(Oc1cccc2c(=O)c3ccccc3oc12)C(=O)O (stereo not drawn)  -0.48
40. COc1ccc(-c2noc(-c3ccc(Cl)cc3)n2)cc1OC1CCCC1  -0.55
41. CCCCOc1cc(O)c2c(=O)cc(-c3ccccc3)oc2c1  -0.66
42. Cc1ccc(-n2c(C)nc3sc4c(c3c2=O)CCC(C)C4)cc1 (stereo not drawn)  -0.76
43. CCOC(=O)N/N=C/c1ccccc1Cl  -1.05
44. O=S(=O)(c1ccc(Cl)cc1)N1CCN(c2cc(C(F)(F)F)nc3ccccc23)CC1  -1.11
45. COC(=O)COc1c(C)cc(-c2nn(C)c(=O)c3ccccc23)cc1C  -1.18
46. CC1(C)Cc2c(C#N)c(SCc3nc4ccccc4[nH]3)nc(N3CCOCC3)c2CO1  -1.2
47. Cn1c(=O)c2c(nc(NCCc3ccccc3)n2Cc2ccccc2)n(C)c1=O  -1.91
48. Nc1nc(COc2ccccc2Cl)ncc1S(=O)(=O)c1ccccc1  -2.39
49. CCN1/C(=C\C=C\c2scc[n+]2CC)Sc2c1ccc1ccccc21  -2.64
50. CC(=O)/C(=C\N=S(C)(=O)c1ccc(C)cc1)S(=O)(=O)c1ccc(Cl)cc1 (stereo not drawn)  -3.56
51. CCc1[nH]nc2c1C(c1ccc(OC)c(OC)c1)C(C#N)=C(N)O2 (stereo not drawn)  -3.59
52. CC(C)(C)C(=O)Nc1ccncc1C(=O)O  -4.04

In the case of `CCOc1ccc(-c2cc(O)cc3sc(=O)oc23)cc1`, the z-score is reported as 5.74 (active).
With `CC(C)N1CCC(=O)N(c2ccccc2Cl)C1=O` the z-score was 5.02 (active).
With `CC(C)Oc1ccccc1Oc1ccc([N+](=O)[O-])cn1` the z-score was 14.5 (active).
In the case of `Cc1cc2n(n1)C(c1cc(C(C)(C)C)c(O)cc1O)Nc1ccccc1-2` (stereo not drawn), the z-score is reported as 3.4 (active).
In the case of `C=CCn1c(SCc2nc3ccccc3[nH]2)nnc1-c1ccccc1`, the z-score is reported as 4.03 (active).
`Cn1c(Oc2ccccc2Br)nc2c1c(=O)n(Cc1ccccc1)c(=O)n2C` was tested, and the z-score was 5.58 (active).
With `CC1=C(C(=O)OCc2ccccc2)C(c2ccc3c(c2)OCO3)C2=C(CC(c3cccs3)CC2=O)N1` (stereo not drawn) the z-score was 3.65 (active).
`O=C(O)c1ccccc1/C=N/Nc1cc(Cl)ccc1Cl` was tested, and the z-score was 5.07 (active).
In the case of `Cc1cc(Br)c(NC(=O)c2ccc(Cl)cc2)c(Br)c1`, the z-score is reported as 4.71 (active).
With `COc1ccc(-c2cc(C(F)(F)F)n3ncnc3n2)cc1OC` the z-score was 4.99 (active).
`C/C(=N\NC(=S)Nc1cccc(F)c1)c1ccco1` was tested, and the z-score was 5.72 (active).
